Source: PubChem BioAssay (The Scripps Research Institute Molecular Screening Center)
Only some compounds are listed: those with a hit (about 5.7% of all), similar ones and a draw of the others.
ssDAF-12 act = S. stercoralis DAF-12 nuclear receptor activators, primary screen, cell-based, luminescence, HEK293, GRIP1 co-expression, lit1-tk-luc. Nuclear hormone receptor DAF-12 (Strongyloides stercoralis). HEK293 ssDAF-12/GRIP1 lit1-tk-luc reporter; % of 3 µM dafachronic acid response. activation, % at 6.8 µM. actives 1% (n = 370,000). AID 652126, 2013;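 active = activation above the mean over all tested compounds plus 3 SD, cut at about 0.9% in these data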;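 note: 0% = DMSO-only wells and 100% = 3 µM delta7-dafachronic acid wells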
AHR act = AHR activators, primary screen, cell-based, luminescence, luciferase reporter, human; actives 2.5% (n = 320,000); Aryl hydrocarbon receptor (Homo sapiens), P35869; AHR-responsive luciferase reporter cells; activation, % at 5 µM; in the data active = activation above about 47%;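 note: 0% = vehicle wells and 100% = reference agonist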
hgDAF-12 ag = H. glycines DAF-12 receptor agonists, primary screen, cell-based, luminescence, HEK293, GAL4 fusion, UAS-luciferase. HEK293 GAL4-hgDAF12 UAS-luciferase reporter, agonist luminescence; normalized to butyrate control. activation, % at 6.8 µM. actives 1.8% (n = 370,000). AID 687014, 2013;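 active = activation above a cutoff set at the mean of all screened compounds plus 3 SD, cut at about 10% in these data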;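 note: 0% = DMSO wells and 100% = sodium butyrate wells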
hcDAF12 agonist = H. contortus DAF-12 nuclear receptor activators, primary screen, cell-based, luminescence, HEK293, lit1-tk-luc reporter | HEK293 hcDAF-12 lit1-tk-luc reporter; 0% DMSO, 100% Δ7-dafachronic acid | activation, % at 6.8 µM | actives 1.4% (n = 370,000) | AID 652067, 2013;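 active = activation above the mean of all tested compounds plus 3 SD, cut at about 5.5% in these data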;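 note: 100% = response to 3 µM Δ7-dafachronic acid high control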
DAX1 inh-1 = DAX1 (NR0B1) inhibitors on StAR promoter, primary screen, cell-based, luminescence, SF-1 (NR5A1), full-length DAX-1; HEK293T StAR-luciferase reporter, SF-1/DAX-1 repression relief; inhibition, % at 6.8 µM; actives 1.1% (n = 370,000); AID 652010, 2013;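 active = inhibition above the mean over all tested compounds plus 3 SD, cut at about 3.6% in these data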;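 note: 0% = DAX-1 cells with DMSO and 100% = cells lacking DAX-1 with DMSO; higher inhibition means more luminescence from relief of DAX-1 repression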
DAX1 inh-2 = DAX1 (NR0B1) inhibitors, primary screen, cell-based, HEK293, Gal4-DAX1, luciferase luminescence; actives 0.99% (n = 340,000); Nuclear receptor subfamily 0 group B member 1 (Homo sapiens), P51843; inhibition, % at 6.75 µM; HEK293 Gal4-DAX1 luciferase reporter; AID 504766, 2011;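 active = inhibition above the mean over all tested compounds plus 3 SD, cut at about 4.2% in these data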;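 note: 0% = DAX1-transfected cells with DMSO and 100% = empty-vector control cells with DMSO; inhibition shows as a rise in luminescence from relieved DAX1 repression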
Target sequence (P51843 207-470 limits assumed): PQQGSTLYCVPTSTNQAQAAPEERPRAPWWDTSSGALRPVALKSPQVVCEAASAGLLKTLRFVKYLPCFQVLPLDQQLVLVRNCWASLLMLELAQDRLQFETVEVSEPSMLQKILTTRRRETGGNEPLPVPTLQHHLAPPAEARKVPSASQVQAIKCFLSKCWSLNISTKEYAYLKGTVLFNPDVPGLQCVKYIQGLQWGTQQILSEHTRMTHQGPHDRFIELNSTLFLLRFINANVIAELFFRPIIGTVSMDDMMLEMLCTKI
* hit, by the source's call; . = no result given.

SMILES	ssDAF-12 act	AHR act	hgDAF-12 ag	hcDAF12 agonist	DAX1 inh-1	DAX1 inh-2
C/C(=N/NC(=O)c1ccc(Br)o1)c1cccc(NC(=O)c2ccc(F)cc2)c1	-0.1	4.4	8.2	3.8	3.0	2.6
COc1ccc2[nH]cc(C(=O)NCCc3ccccc3)c(=O)c2c1	-1.3	74.4*	-0.1	-0.2	0.1	-0.4
CCOC(=O)c1ccc(NC(=O)NC2=NCCS2)cc1	-0.6	.	11.2*	1.1	1.1	0.0
O=C(N/N=C/c1ccc([N+](=O)[O-])o1)c1cn(-c2ccccc2)nc1-c1ccc(Cl)cc1	-1.4	9.0	1.3	-0.8	-0.1	0.6
O=C(O)c1c(C(=O)N2N=C3/C(=C/c4ccccc4)CCCC3C2c2ccccc2)cccc1[N+](=O)[O-] (configuration not stated)	-0.3	78.4*	6.3	3.6	-0.1	0.6
COC(=O)c1nc(-c2ccccc2)nc(-c2ccccc2)c1C(=O)OC	-2.0	-2.6	-1.9	0.5	0.2	.
Cc1ccc(NC(=O)c2cc(NC(=O)c3ccco3)ccc2N2CCOCC2)cc1Cl	-1.5	5.2	-3.7	-1.7	-0.9	-0.6
COc1ccc(-c2nc(SC)n(S(=O)(=O)c3ccccc3)n2)cc1	1.0*	10.2	5.1	-0.2	1.4	-0.4
COc1ccc(CC(=O)Nc2ccc(-c3cn4ccccc4n3)cc2)cc1OC	-1.5	-5.0	1.0	-3.0	-0.4	-2.0
C=C1CCN([C@@H](CC(C)C)C(=O)NCc2ccco2)S(=O)(=O)c2ccccc21	-1.2	0.2	-1.2	-1.1	0.6	-0.2
Cc1ccccc1Nc1c(N)c(=O)oc2ccccc12	-1.6	3.0	-1.5	0.0	-1.1	-0.7
Cc1nc(-c2ccc(NC(=O)c3ccccc3Br)cc2)cs1	0.5	-5.3	20.6*	-0.6	2.8	0.7
CN1CCC(N(C)C(=O)c2cc(S(=O)(=O)N(C)c3ccccc3)ccc2Cl)CC1	-0.8	0.3	1.1	2.4	0.2	1.0
O=C(NNC(=S)Nc1ccc(F)cc1)c1ccccc1OC(F)F	-0.1	91.9*	0.2	1.3	-0.4	-0.8
CC(=O)N1N=C(c2cccc(NS(C)(=O)=O)c2)CC1c1ccc2c(c1)OCO2 (configuration not stated)	-0.9	8.8	3.6	-2.0	-0.5	1.0
Brc1ccc(OCCCOc2cccc3cccnc23)cc1	-1.1	3.8	4.8	0.0	0.4	0.1
COc1ccc(-n2nnc3c(SCC(=O)N4CCCc5ccccc54)ncnc32)cc1	-1.3	0.7	-3.9	-2.5	0.7	6.3*
O=C(N/C(=C\c1cccc([N+](=O)[O-])c1)C(=O)N1CCOCC1)c1cccc(Br)c1	-1.3	5.7	0.8	0.4	0.3	-0.2
Cc1noc(C)c1S(=O)(=O)NC(=O)C1(C)CCN1C(=O)Cc1ccc(Cl)cc1Cl (configuration not stated)	-1.1	.	2.6	-0.2	0.9	.
O=C(NC1CC1)C1=C[C@@H](c2c[nH]c3ccccc23)C[C@@H](OCCCCO)O1	-0.5	64.5*	0.8	3.2	-0.4	2.6
Cc1ccc(/C=C2\CCC(C3CCCC3)C2=O)cc1 (configuration not stated)	0.9*	-1.0	7.8	-1.7	-0.3	4.5*
Brc1ccc(-c2cn3c(n2)CCc2ccc4cccnc4c2-3)cc1	-0.2	47.1*	-2.1	3.2	-0.4	0.3
CCC(O)c1cc2c(cc1NC(=O)c1ccc(C)cc1)OCCO2 (configuration not stated)	0.4	62.7*	2.4	2.0	0.6	-0.8
O=C(NC1CCCC1)C1CCN(C(=O)c2ccc(Cl)cc2)CC1	-1.0	0.1	1.2	-0.6	0.1	3.8
